Measured values reported in PubChem BioAssay AID618 (Sanford-Burnham Center for Chemical Genomics, 2007).
About 540 (0.62%) of roughly 87,000 compounds were called active. The rule behind the calls is not given here. The sample as a whole holds a higher share of actives than the screen did. Measured potencies and affinities stand elsewhere.

assay: inhibitors of MT1-MMP promoter transcription, cell-based, luciferase reporter, luminescence (AID 618); details: MT1-MMP promoter luciferase reporter cells;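 note: actives suppress MT1-MMP promoter-driven transcription so potencies describe inhibitors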

outcome, active:
Cc1nc(-c2ccc(NC(=O)c3cccs3)cc2)cs1, CCc1ccc2oc(-c3ccc(N)cc3)nc2c1, c1cc2c(cc1C1CCCCC1)c1c3n2CCCNC3CCC1 (configuration not stated), CCOc1cc(/C=N/n2cnnc2)c(Br)cc1O, CCOc1cccc2cc(-c3cn4cc(C)ccc4n3)c(=O)oc12, COc1ccc(/C=N\n2nnc3ccccc32)cc1, O=C(c1ccc(F)cc1)C(CN1CCOCC1)c1ccccc1 (configuration not stated), Clc1ccc(-c2nnc(NC3=NCCCCC3)o2)cc1, NC(=O)c1ccccc1N/C=C/C(=O)c1ccccc1, Cn1c(=NC(=O)CCl)sc2ccccc21

outcome, inactive:
COC(=O)CSc1nnc(Cc2ccccc2)n1-c1ccc(C)cc1, c1ccc(-c2ccc(-c3cn4c(n3)CCC4)cc2)cc1, O=C(CCN1CCN(c2ccccc2)CC1)Nc1ccc(Cl)cc1, Cc1sc2nc(SCC(=O)NCc3cccs3)[nH]c(=O)c2c1C, O=C(C1CCCN(Cc2ccccc2)C1)N1CCc2ccccc2C1 (configuration not stated), O=C(Cc1ccc(Br)cc1)OCC(=O)c1ccc2c(c1)OCCO2, O=C(Cc1ccccc1)Nc1nc2ccccc2[nH]1, Cc1cc(N/C=C/C(=O)c2ccc(Br)cc2)no1, Cn1c(=O)cc(SCC(=O)NCC2CCCO2)c2ccccc21 (configuration not stated), CCOc1ccc(NC(=O)c2ccncc2)cc1, Clc1ccccc1OCc1nc(-c2ccncc2)no1, COc1cc(C2C(C#N)=C(N)Oc3cc(O)ccc32)cc2c1OCO2 (configuration not stated), COC(=O)CSc1nsc(SCC(=O)OC)n1, O=C(c1cc(-c2ccc(Cl)cc2Cl)on1)N1CCN(C(=O)c2ccco2)CC1, O=C(Nc1ccc(N2C(=O)C3C4C=CC(C4)C3C2=O)cc1)Nc1nncs1 (configuration not stated), O=C(OCc1ccccn1)c1ccc(COc2ccccc2Cl)o1, CCCC(=O)N1CC(=O)Nc2ccc(F)cc2C1c1ccccc1 (configuration not stated), CC(CN1CCOCC1)OC(=O)c1ccccc1Br (configuration not stated), Cc1cc(NCCCn2ccnc2)n2nc(C)c(-c3ccc(Cl)cc3)c2n1, CCCN=Cc1c(CCC)[nH]n(-c2nc3ccccc3s2)c1=O, COc1oc(-c2ccc(Cl)cc2)nc1C(F)(F)F, Cc1cc(C)nc(NC(=O)c2cc3ccccc3o2)n1, COc1cc(OC)cc(C(=O)Nn2c(C)nc3ccccc3c2=O)c1, CC(C)N=Cc1c(O)[nH]c2ccccc12, COc1ccc(C(=O)N2CCN(c3cccc(Cl)c3)CC2)c(OC)c1, OC(CCCCN1CCCCC1)c1ccccc1 (configuration not stated), Cc1ccc2c(c1)c1c3n2CCN(C(=O)CN2CCN(C)CC2)C3CCC1 (configuration not stated), CCCc1cc(C(=O)Nc2nnc(C)s2)cs1, CCOC(=O)c1nn(-c2ccc3c(c2)OCO3)cc1O, Cc1ccc(NC(=O)CS(=O)CC(=O)NCC2OCCc3ccccc32)c(C)c1 (configuration not stated), CN1CCc2c(sc3c2c(=O)n(-c2ccccc2)c2nnc(SCc4ccc(Cl)cc4)n32)C1, COCCOC(=O)c1[nH]c2c(c1C)C(=O)CC(c1ccc(N(C)C)cc1)C2 (configuration not stated), Cc1ccc(Cl)cc1NC(=O)CCC(=O)Nc1cc(Cl)ccc1C, COc1cc(NC(=O)CSc2ncnc3c2cnn3Cc2ccccc2)cc(OC)c1, O=C(Oc1ccc2ccccc2c1)c1ccco1, N=c1n(CCN2CCOCC2)c2ccccc2n1Cc1ccccc1Br, CCOP(=O)(c1ccccc1Cl)C1(O)CCCCC1 (configuration not stated), COc1ccc(OC)c(C(C)NC=O)c1 (configuration not stated), O=C(OCc1nnc(-c2ccc(Cl)cc2)o1)c1ccc(=O)n(Cc2ccccc2)n1, Cc1ccc(-n2nc(-c3ccc(N)cc3)cc2N)cc1, Nc1ccc2oc(-c3cc(Br)ccc3Cl)nc2c1, COC(=O)N1[C@H](C)C=C[C@]1(Cc1ccccc1)C(=O)OC, OC(COc1ccccc1)CSc1ncn[nH]1 (configuration not stated), CC(C)(C)NC(=O)Nc1ccc2nccnc2c1, O=C(CC(Nc1ccc(Cl)cc1)C(=O)O)c1ccccc1 (configuration not stated), COc1ccc(-c2nnc(SCC(=O)N3c4ccccc4Sc4ccccc43)o2)cc1, Cc1c(NC(=O)c2cc(C(C)C)on2)c(=O)n(-c2ccccc2)n1C, c1ccc(-c2n[nH]c(-c3ccccn3)n2)cc1, COc1ccc(CCNC(=O)CSc2nnc(-c3ccc(F)cc3)o2)cc1OC, COc1ccc(CC(=O)N2CCC(Nc3nc4ccccc4n3Cc3ccc(F)cc3)CC2)cc1, CCOc1cccc(CNn2cnnc2)c1OCc1ccccc1, Oc1ccc(Nc2nc(-c3ccc(O)cc3)cs2)cc1, CCOc1ccc(OCc2ccc(C(=O)N3CCOCC3)cc2)cc1, CC(C)n1nnnc1C(c1ccc(F)cc1)N1CCN(C2CCCC2)CC1 (configuration not stated), COc1cc(OC)cc(-n2nnnc2SCC(=O)N2CCCC2)c1, COc1ccc(NC(=O)CCn2nnc(-c3ccc(C)cc3)n2)cc1OC, O=C(NCC(c1cccnc1)N1CCOCC1)c1ccc2c(c1)OCO2 (configuration not stated), CC1=NC(=O)C(N=Nc2cccc(O)c2)N1c1ccccc1 (configuration not stated), CCC(=O)Nc1ccc2oc(-c3ccccc3Br)nc2c1, O=C(Nc1cccc(-c2cnc3ccccc3n2)c1)c1ccco1, Nc1ccc2nc(-c3ccc(N)c(Cl)c3)[nH]c2c1, O=C(N/N=C/C=C/c1ccccc1)c1ccccc1Br, CN(C)CCCNC(=O)c1ccc(-c2ccccc2)cc1, Cn1cnnc1SCC(=O)Nc1ccccc1, Cc1cc(N2CCOCC2)nc(SCC(=O)c2ccccc2)n1, COc1ccc(N2CCN(C(=O)CSc3nnc(-c4cccnc4)n3-c3ccc(F)cc3)CC2)cc1, O=C(c1cc(-c2ccc(Cl)cc2)on1)N1CCOCC1, COc1ccc(-c2cc3nc(C)c(CCC(=O)NC(C)CCc4ccco4)c(C)n3n2)c(OC)c1 (configuration not stated), Cc1cc(-c2nn3c(C)nnc3s2)ccc1NC(=O)C(C)(C)C, COCCOC(=O)c1[nH]c2c(c1C)C(=O)CC(c1cc(OC)ccc1OC)C2 (configuration not stated), CCN1CCN(C(=O)c2cc3c(=O)oc4ccc(C)cc4c3s2)CC1, CC1=CC(C)(C)N(C(=O)c2ccccc2)c2ccc(C)cc21, COc1cc(CN2CCN(S(=O)(=O)c3ccc(F)cc3)CC2)cc(OC)c1OC, COCc1cc(C)nc2sc(C(=O)Nc3nccs3)c(N)c12, Cc1ccc(C(=O)N/N=C/c2sc(=O)n(Cc3cccc(C(=O)O)c3)c2Cl)cc1, c1ccc(-c2noc(-c3cccc4ccccc34)n2)cc1, CO/N=C/C(=N\Nc1ccc(OC)cc1)C(=O)c1ccc(OC)cc1, CCCSc1nnc(Sc2nnnn2-c2ccccc2)s1, COc1ccc(CCN(Cc2cc3cccc(C)c3[nH]c2=O)C(=O)NC2CCCCC2)cc1OC, CC1CCc2nc(NC(=O)CN3CCOCC3)sc2C1 (configuration not stated), COc1ccc2c(CSc3nc4nc(C)cc(C)n4n3)cc(=O)oc2c1, COc1ccc(-c2noc(-c3ccc4c(c3)OCO4)n2)cc1, CCCC(=O)Nc1cnc(NC(=O)c2cccc(F)c2)cc1C, CCOc1ccc(S(=O)(=O)NCCC2=CCCCC2)c2ccccc12, c1ccc(COc2ccc(OCCn3cncn3)cc2)cc1, NC(=O)c1ccccc1-c1nc(-c2ccccc2)no1, COc1cccc(-n2nnnc2SCC(=O)Nc2cccc(C)n2)c1, COc1ccc(-n2c(Cc3cc(=O)[nH]c(=O)[nH]3)nnc2SCC(=O)N2CCCC2)cc1, CCSC1=C(C#N)C2(CCCCC2)C(C#N)C(=O)N1 (configuration not stated), CC(=O)c1ccc(N=Cc2c(O)n(-c3cc(Cl)ccc3N3CCOCC3)c(=O)c3ccccc23)cc1, COC(=O)CNC(=O)[C@@]1(C)C=C[C@@H](Cc2ccccc2)N1C(C)=O, COCCCN1C(=O)C(=O)/C(=C(/O)c2ccc(OC(C)C)cc2)C1c1cccnc1 (configuration not stated), COC(=O)N1CC=CC1(C)C(=O)NCC1CC1 (configuration not stated), Cc1ccccc1/C=C1\CCCc2ccccc2C1=O, CC(=O)c1ccc(NS(=O)(=O)c2ccc(CC(C)C)cc2)cc1, CCC1Oc2ccccc2N(CC(=O)Nc2ccc(OC)cc2OC)C1=O (configuration not stated), COc1ccc(-c2cc(C(F)(F)F)nc(S(C)(=O)=O)n2)cc1, CC(C)Oc1ccccc1C1CC(=O)Nc2cc3c(cc21)OCCO3 (configuration not stated), CCOC(=O)N1CCN(C(=O)c2ccc3nc(N4CCC(C)CC4)sc3c2)CC1, COc1ccc(S(=O)(=O)N[C@@H](Cc2ccccc2)C(=O)N2CC[C@@]3(O)CCCC[C@H]3C2)cc1, COC(=O)CCn1nnc(-c2cccs2)n1, Cc1cccc(NC(=O)CCc2ccc(C)o2)c1, FC(F)Sc1ccc(N=C2NN=C(c3ccc4c(c3)OCCO4)CS2)cc1, COc1cc(C)c(C(C)C)cc1S(=O)(=O)n1ccnc1, NC(=O)c1c(NC(=O)c2ccco2)sc2c1CCC2, CCN(CC)S(=O)(=O)c1ccc(C2CNC(=O)C2)cc1 (configuration not stated), COc1ccc(/C=N/n2c(N)nc3ccccc32)cc1OC
